Data on 5 molecules can be found in PubChem BioAssay.

Active and inactive are the calls of the source.

Assay [1] is described as follows: small molecules captured by biotinylated probe aFSTL3 – biochemical, small-molecule microarray, fluorescence 635/667, stem cell growth factor project, primary screen (AID 1064).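 Further: measures binding of the biotinylated anti-FSTL3 antibody to printed compounds.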 The note with it: higher = more signal.
The nature of assay [2]: binders from COS7 lysate, DM2A8 probe, primary screen, torsin A project, cell lysate, small-molecule microarray, fluorescence 635/667 (AID 1065). The note with it: higher = more signal, COS7 lysate expressing mutant human TOR1A.
Assay [3] is described as follows: small molecules captured by biotinylated probe aFGF2 – biochemical, small-molecule microarray, fluorescence 635/667, stem cell growth factor project, primary screen (AID 1067).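 Further: measures binding of biotinylated aFGF2 protein to printed compounds on slides; z-score merges feature fluorescence and signal-to-noise across triplicate slides.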 To be noted: higher = more signal.
Assay [4] can be described thus: small molecules captured by biotinylated probe aFGF10 – biochemical, small-molecule microarray, fluorescence 635/667, stem cell growth factor project, primary screen (AID 1071).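 Further: score merges 667 nm spot intensity and signal to noise from triplicate slides.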 The note with it: higher = more signal.
Assay [5] has as its target Neurogenic locus notch homolog protein 2 (Homo sapiens) (UniProt Q04721). The experiment in a line: small molecules binding Notch2 protein – biochemical, small-molecule microarray, 635 nm fluorescence, stem cell growth factors, primary screen (AID 1073). To be noted: higher = more signal.
Assay [6] addresses Pro-neuregulin-1, membrane-bound isoform (Homo sapiens) (UniProt Q02297). Kind of assay: small molecules binding neuregulin-1 protein – biochemical, small-molecule microarray, fluorescence 635/667, psychiatric disease protein project, primary screen (AID 1075).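 Further: score combines 667 nm spot fluorescence with signal to noise.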 To be noted: NRG1 binding, 635 nm fluorescence, higher = more signal.
For assay [7], the system named is Neuregulin-1 EGF-like domain. Kind of assay: small molecules binding NRG1 EGF domain – biochemical, small-molecule microarray, 635 nm fluorescence, primary screen (AID 1081).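 Further: binding of the protein to compounds printed on small-molecule microarray slides.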 To be noted: higher = more signal.
Assay [8] is described as follows: FRG1 expression reporter modulators in myotubes – cell-based, C2C12 myotubes, firefly/Renilla luciferase, luminescence, FRG1 inhibition for FSHD, primary screen (AID 1084). The note with it: FRG1 promoter luciferase, higher = more signal, called active from +8 up or from −8 down.
A short description of assay [9]: small molecules captured by biotinylated probe aFST – biochemical, small-molecule microarray, fluorescence 635/667, stem cell growth factor project, primary screen (AID 1086).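 Further: score merges 667 nm fluorescence with signal-to-noise of each printed compound spot.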 The note with it: higher = more signal.
Assay [10] in a line: binders of probe aHhip on microarray, primary screen, stem cell growth factor project, biochemical, small-molecule microarray, fluorescence 635/667 (AID 1087).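 Further: score merges spot fluorescence at 667nm with spot signal to noise ratio.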 The note with it: higher = more signal.
Assay [11] deals with PRMT1 (protein arginine N-methyltransferase 1). Kind of assay: small molecules binding arginine methyltransferase PRMT1 – biochemical, small-molecule microarray, 635 nm fluorescence, primary screen (AID 1088).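 Further: binding of Prmt1 protein to compounds spotted on small-molecule microarray slides.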 To be noted: higher = more signal.
Assay [12] is described as follows: growth effects on S. cerevisiae YJM789 – YJM789 clinical isolate, OD600, 24 h, basal, primary screen (AID 1089).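 Further: growth of clinical yeast isolate S. cerevisiae YJM 789 seeded 1000 cells per well; test concentration not given here.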 The note with it: higher = more signal, called active from +8 up or from −8 down.
Assay [13] is described as follows: S. pombe growth modifiers, basal conditions – strain 972, OD600, 24 h, no modulator, primary screen (AID 1090).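 Further: basal condition with compound alone and no growth modifier present; test concentration not given here.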 To be noted: S. pombe 972 growth, higher = more signal, called active from +8 up or from −8 down.
A short description of assay [14]: budding yeast growth modifiers under rapamycin – strain BY4716, OD600, 96 h, primary screen (AID 1091). Further: test concentration not given here. To be noted: S. cerevisiae BY4716 + rapamycin, higher = more signal, called active from +8 up or from −8 down.
Assay [15] deals with Torsin-1A-interacting protein 2 (Homo sapiens) (UniProt Q8NFQ8). The experiment in a line: small molecules binding lysate-expressed LULL1 – cell lysate, human LULL1 lysate, 635/667 nm fluorescence, primary screen (AID 1092).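 Further: probe is lysate of COS7 cells overexpressing human LULL1; score merges per-feature 667 nm fluorescence with signal-to-noise.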 To be noted: small-molecule microarray, hLULL1 lysate binding, 635 nm fluorescence; higher = more signal.
Sequence of Torsin-1A-interacting protein 2 (Homo sapiens) (Q8NFQ8 whole entry, looked up): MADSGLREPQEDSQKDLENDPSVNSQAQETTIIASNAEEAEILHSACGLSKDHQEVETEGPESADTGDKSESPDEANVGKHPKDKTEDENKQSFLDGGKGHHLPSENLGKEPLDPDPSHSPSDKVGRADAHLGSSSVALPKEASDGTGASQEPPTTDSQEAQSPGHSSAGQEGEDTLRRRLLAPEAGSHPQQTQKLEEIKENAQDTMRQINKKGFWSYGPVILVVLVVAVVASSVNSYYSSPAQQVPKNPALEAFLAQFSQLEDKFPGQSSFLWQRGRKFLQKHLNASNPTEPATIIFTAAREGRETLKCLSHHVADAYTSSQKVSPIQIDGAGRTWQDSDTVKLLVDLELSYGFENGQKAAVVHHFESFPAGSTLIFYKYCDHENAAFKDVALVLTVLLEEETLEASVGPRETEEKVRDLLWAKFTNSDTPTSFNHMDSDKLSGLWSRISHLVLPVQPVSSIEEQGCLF
Assay [16] in a line: optical density change of DRC41 E. coli – strain DRC41, OD650, 24 h, E. coli filamentation project, primary screen (AID 1093).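 Further: MC1000 strain lacking acrAB efflux and sulA so SOS filamentation is blocked; test concentration not given here.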 To be noted: E. coli DRC41 growth, higher = more signal, called active from +8 up or from −8 down.
Assay [17] is described as follows: probe aLefty2 binding to arrayed compounds – biochemical, biotinylated probe, 635/667 nm fluorescence, primary screen (AID 1094).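 Further: score merges spot fluorescence near 667 nm with spot signal-to-noise ratio.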 To be noted: small-molecule microarray, higher = more signal.
For assay [18], the system named is Noggin (protein binding on small-molecule microarray). Kind of assay: small molecules binding Noggin protein – biochemical, 635/667 nm fluorescence, primary screen (AID 1095).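 Further: score merges 667 nm feature fluorescence with signal to noise over triplicate slides.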 To be noted: 635 nm fluorescence, higher = more signal.
In assay [19] the target is Neurogenic locus notch homolog protein 3 (Homo sapiens) (UniProt Q9UM47). The experiment in a line: small molecules binding NOTCH3 protein – biochemical, 635/667 nm fluorescence, primary screen (AID 1096). The note with it: small-molecule microarray, 635 nm fluorescence, higher = more signal.
Sequence of Neurogenic locus notch homolog protein 3 (Homo sapiens) (Q9UM47 whole entry, looked up): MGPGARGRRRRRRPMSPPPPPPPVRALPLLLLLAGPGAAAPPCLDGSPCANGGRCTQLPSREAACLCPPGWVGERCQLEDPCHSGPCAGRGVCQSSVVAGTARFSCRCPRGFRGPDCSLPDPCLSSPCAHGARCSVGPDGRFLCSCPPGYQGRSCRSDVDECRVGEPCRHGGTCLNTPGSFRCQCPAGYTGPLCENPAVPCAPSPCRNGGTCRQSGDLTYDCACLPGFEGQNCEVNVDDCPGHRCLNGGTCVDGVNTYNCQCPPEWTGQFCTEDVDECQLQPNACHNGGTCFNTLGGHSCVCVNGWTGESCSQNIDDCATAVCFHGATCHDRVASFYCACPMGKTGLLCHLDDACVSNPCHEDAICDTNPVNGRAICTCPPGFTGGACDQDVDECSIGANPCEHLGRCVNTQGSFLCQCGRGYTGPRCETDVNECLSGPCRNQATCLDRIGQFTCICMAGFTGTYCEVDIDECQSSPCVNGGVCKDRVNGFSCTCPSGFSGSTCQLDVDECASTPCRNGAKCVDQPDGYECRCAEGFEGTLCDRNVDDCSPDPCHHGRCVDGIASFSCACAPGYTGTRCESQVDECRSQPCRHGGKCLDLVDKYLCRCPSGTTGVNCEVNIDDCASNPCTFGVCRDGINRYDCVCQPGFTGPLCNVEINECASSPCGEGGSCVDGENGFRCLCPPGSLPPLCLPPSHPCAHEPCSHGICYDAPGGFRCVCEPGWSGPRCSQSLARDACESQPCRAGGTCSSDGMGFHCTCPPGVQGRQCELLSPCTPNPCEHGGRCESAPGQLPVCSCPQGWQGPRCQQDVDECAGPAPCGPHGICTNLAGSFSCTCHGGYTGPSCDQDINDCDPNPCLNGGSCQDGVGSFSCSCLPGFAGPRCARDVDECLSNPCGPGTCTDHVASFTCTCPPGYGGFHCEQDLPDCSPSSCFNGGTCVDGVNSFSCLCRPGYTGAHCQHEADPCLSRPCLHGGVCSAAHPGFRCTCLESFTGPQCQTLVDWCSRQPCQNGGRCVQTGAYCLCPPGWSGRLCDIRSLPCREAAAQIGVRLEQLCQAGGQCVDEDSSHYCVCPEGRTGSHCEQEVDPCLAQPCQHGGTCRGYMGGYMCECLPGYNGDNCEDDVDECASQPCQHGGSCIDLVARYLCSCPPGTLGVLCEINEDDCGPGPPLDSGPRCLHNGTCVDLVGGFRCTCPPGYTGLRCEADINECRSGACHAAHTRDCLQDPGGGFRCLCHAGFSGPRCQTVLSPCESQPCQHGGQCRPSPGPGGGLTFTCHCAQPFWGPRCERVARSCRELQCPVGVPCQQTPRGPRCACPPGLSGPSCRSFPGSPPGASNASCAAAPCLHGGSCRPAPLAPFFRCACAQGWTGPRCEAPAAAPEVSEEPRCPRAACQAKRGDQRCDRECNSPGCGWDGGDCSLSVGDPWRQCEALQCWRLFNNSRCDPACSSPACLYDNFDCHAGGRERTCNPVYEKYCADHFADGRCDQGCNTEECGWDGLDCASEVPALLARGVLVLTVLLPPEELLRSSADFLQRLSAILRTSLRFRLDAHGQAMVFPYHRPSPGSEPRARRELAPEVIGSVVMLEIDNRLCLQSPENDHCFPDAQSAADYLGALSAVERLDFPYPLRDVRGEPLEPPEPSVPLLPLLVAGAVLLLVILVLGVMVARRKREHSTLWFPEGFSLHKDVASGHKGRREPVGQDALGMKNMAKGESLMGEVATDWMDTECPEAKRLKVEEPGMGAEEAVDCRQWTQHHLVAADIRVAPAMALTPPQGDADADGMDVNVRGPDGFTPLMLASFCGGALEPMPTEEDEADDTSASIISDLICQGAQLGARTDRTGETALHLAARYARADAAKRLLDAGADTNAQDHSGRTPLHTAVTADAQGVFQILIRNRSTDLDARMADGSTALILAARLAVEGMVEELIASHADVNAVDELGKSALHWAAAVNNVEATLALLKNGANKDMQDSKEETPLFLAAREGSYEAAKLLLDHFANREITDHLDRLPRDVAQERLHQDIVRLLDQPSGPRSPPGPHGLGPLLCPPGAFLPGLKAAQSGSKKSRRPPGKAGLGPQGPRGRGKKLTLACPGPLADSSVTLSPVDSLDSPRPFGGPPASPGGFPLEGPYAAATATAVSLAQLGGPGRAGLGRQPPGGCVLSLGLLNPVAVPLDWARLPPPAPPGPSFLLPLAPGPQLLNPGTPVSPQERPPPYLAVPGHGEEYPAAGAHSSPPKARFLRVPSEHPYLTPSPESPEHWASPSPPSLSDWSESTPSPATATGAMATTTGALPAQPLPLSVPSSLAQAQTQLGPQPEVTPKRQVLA
A short description of assay [20]: probe aEGFR binding to arrayed compounds – biochemical, biotinylated probe, 635/667 nm fluorescence, primary screen (AID 1097).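 Further: probe is a biotinylated anti-EGFR antibody binding compounds printed on slides; score combines fluorescence near 667 nm and signal to noise of each spot.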 The note with it: small-molecule microarray, higher = more signal.

Sequence of Pro-neuregulin-1, membrane-bound isoform (Homo sapiens) (Q02297 whole entry, looked up, the tested form may be a part, canonical isoform): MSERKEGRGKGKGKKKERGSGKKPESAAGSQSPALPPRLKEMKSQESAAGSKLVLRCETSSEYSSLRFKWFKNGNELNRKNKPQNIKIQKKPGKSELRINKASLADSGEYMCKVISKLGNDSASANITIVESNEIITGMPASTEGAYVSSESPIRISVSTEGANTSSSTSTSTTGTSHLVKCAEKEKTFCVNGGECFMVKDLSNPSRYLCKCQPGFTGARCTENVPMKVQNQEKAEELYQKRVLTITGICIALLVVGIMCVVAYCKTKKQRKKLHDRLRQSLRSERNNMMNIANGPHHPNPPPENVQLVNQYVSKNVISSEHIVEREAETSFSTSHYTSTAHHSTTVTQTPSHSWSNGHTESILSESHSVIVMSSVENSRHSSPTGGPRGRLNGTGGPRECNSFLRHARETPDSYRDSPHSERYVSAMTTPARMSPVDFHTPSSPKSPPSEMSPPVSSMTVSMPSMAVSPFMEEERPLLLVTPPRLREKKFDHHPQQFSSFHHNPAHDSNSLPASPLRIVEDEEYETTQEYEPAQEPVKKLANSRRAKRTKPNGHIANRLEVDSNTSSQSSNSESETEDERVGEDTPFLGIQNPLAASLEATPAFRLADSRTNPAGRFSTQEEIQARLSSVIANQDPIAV

As for `CN1C(=O)C2C(C1=O)C1C=C(c3ccc(CO)cc3)C2C(c2cccs2)N1C` (stereo not given), the composite z-score is 0.085 in assay [1]; 0.429 in assay [2]; -0.0578 in assay [3]; 0.0934 in [4]; -0.0125 in [5]; 0.885 in assay [6]. Besides, the composite z-score in [7] was 1.04; in assay [9], -0.075; in assay [10], -0.137; in [11], -0.27; in [15], 0.989; in [17], -0.072. In addition, the composite z-score is -0.518 in [18], -0.133 in assay [19] and 0.637 in assay [20]. The z-score was 1.63 (inactive) in [8]; -0.208 (inactive) in assay [12]; -2.24 (inactive) in [13]; 1.33 (inactive) in assay [14]; 1.24 (inactive) in assay [16].

For `CCOC(=O)C[C@H]1[C@H](OC(=O)c2cc3ccccc3oc2=O)[C@@H](NC(=O)C2CCCCC2)c2cc(OCCCO)ccc2N1C(=O)Cc1ccc(OC)cc1`, the composite z-score in [1] was -0.0716; in assay [2], 0.714; in assay [3] it was 0.0066; in assay [4] it was 0.65; in [5], 0.54; in assay [6] it was 0.052. Besides, the composite z-score is 0.72 in assay [7]; 0.352 in assay [9]; -0.201 in assay [10]; 0.466 in assay [11]; 0.727 in assay [15]; 0.0424 in assay [17]. Also, the composite z-score was 0.909 in assay [18], 0.894 in assay [19] and -0.0623 in [20]. Besides, the z-score in assay [8] was 0.198 (inactive); in assay [12] it was 0.248 (inactive); in assay [13] it was 0.222 (inactive); in assay [14], -0.295 (inactive); in assay [16], -0.723 (inactive).

For `C=CCC(OC(C)=O)[C@@H]1[C@@H](N(Cc2cccc3ccccc23)C(=O)c2ccc(C)cc2)c2cc(OCCCO)ccc2N1C(=O)c1ccc2ccccc2n1` (stereo not given in full), the composite z-score was -0.0635 in assay [1]; 0.552 in assay [2]; 0.01 in [3]; 0.238 in assay [4]; -0.327 in assay [5]; -0.157 in assay [6]. The composite z-score in assay [7] is 0.0751; in assay [9], 0.223; in assay [10] it was 0.386; in assay [11] it was 0.56; in [15], 0.563; in [17], 0.0748. Besides, the composite z-score in assay [18] is 0.708; in assay [19], 0.209; in assay [20] it was -0.0437. For the same molecule, the z-score is -1.44 (inactive) in [8]; -2.04 (inactive) in assay [12]; 0.378 (inactive) in assay [13]; -0.6 (inactive) in assay [14]; 1.21 (inactive) in [16].

As to `C=CCC(OC(C)=O)[C@@H]1[C@@H](N(Cc2cc3ccccc3o2)C(=O)Cc2ccc(OC)cc2)c2cc(OCCCO)ccc2N1C(=O)Cc1ccc2ccccc2c1` (stereo not given in full), the composite z-score is 0.0169 in assay [1]; -0.94 in assay [2]; -0.0348 in assay [3]; -0.377 in assay [4]; -0.368 in assay [5]; -0.359 in [6]. Besides, the composite z-score in [7] was 0.331; in [9], 0.0598; in assay [10] it was 0.0505; in assay [11], -0.328; in assay [15], 0.783; in assay [17] it was -0.115. The composite z-score in assay [18] was -0.507; in assay [19] it was -1.01; in assay [20] it was -0.145. Further, the z-score in assay [8] was -0.906 (inactive); in assay [12], 0.225 (inactive); in [13], 0.232 (inactive); in assay [14], 0.738 (inactive); in [16] it was -0.0576 (inactive).

With `N[C@@H](Cc1ccccc1)Cn1cc(C2(O)CCCCC2)nn1`, the composite z-score in assay [1] was -0.337; in [2] it was 0.543; in assay [3] it was -0.0718; in [4], -0.244; in [5], -0.232; in assay [6] it was 0.138. Besides, the composite z-score is -0.204 in assay [7]; 1.27 in assay [9]; 0.0722 in assay [10]; -0.235 in assay [11]; 0.205 in [15]; -0.128 in [17]. For the same molecule, the figures for the composite z-score in assay [18], in [19] and in assay [20] were 0.112, 0.293 and -0.14, respectively. In addition, the z-score is 2.2 (inactive) in assay [8]; -0.692 (inactive) in [12]; -0.16 (inactive) in assay [13]; -0.522 (inactive) in [14]; -1.15 (inactive) in [16].
